Experiment [1] in a line: qHTS of pediatric cancer cell lines to identify multiple opportunities for drug repurposing: Confirmatory screen for NB1643 cells (AID 1347109). Further: nearly all actives have a fitted effect of over 45% in size. Further: potency means the concentration at half of the fitted maximal effect. The method in brief:
(§1)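 Cells (500-1,000/well) rested 5 h, then received compounds for 48 h; metabolically active cells were measured by CellTiter-Glo luminescence. Final concentrations spanned up to 46 µM (MIPE, 11-point) or 0.59 nM-46 µM (NPC, 8-point) in primary screens, 11-point in follow-ups.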
(In general: In qHTS, concentration-response curves come from the screen itself.)

A short description of experiment [2]: qHTS of pediatric cancer cell lines to identify multiple opportunities for drug repurposing: Confirmatory screen for A673 cells (AID 1347110).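 Further: cells exposed to compound for 48 h before the viability read; nearly all actives have a fitted effect of over 65% in size.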 Further: potency means the concentration at half of the fitted maximal effect. The method in brief:
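Forty-eight-hour viability assay. Follow-up compounds ran at 11-point dilutions; positive control bortezomib at 2.3 uM final, neutral control DMSO.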

Experiment [3] in a line: qHTS of pediatric cancer cell lines to identify multiple opportunities for drug repurposing: Confirmatory screen for SK-N-MC cells (AID 1347111).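 Further: cells exposed to compound for 48 h before the readout; nearly all actives have a fitted effect of over 70% in size.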 Further: potency means the concentration at half of the fitted maximal effect. An outline of the steps: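 Seed 500-1,000 cells/well; rest 5 h at 37 degrees C. Pin-transfer compounds, 11-point titration. Incubate 48 h. Add CellTiter-Glo, 15 min RT, read luminescence.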
A short description of experiment [4]: qHTS of pediatric cancer cell lines to identify multiple opportunities for drug repurposing: Confirmatory screen for BT-12 cells (AID 1347112). Further: potency means the concentration at half of the fitted maximal effect.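 Further: viability read after 48 h of compound exposure; nearly all actives have a fitted effect of over 55% in size.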 The method in brief: as §1
The nature of experiment [5]: qHTS of pediatric cancer cell lines to identify multiple opportunities for drug repurposing: Confirmatory screen for NB-EBc1 cells (AID 1347115).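 Further: cells exposed to compound for 48 h before the viability read; nearly all actives have a fitted effect of over 45% in size.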 Further: potency means the concentration at half of the fitted maximal effect. The method in brief: as §1
A short description of experiment [6]: qHTS of pediatric cancer cell lines to identify multiple opportunities for drug repurposing: Confirmatory screen for BT-37 cells (AID 1347117). Further: nearly all actives have a fitted effect of over 55% in size. Further: potency means the concentration at half of the fitted maximal effect. The method in brief:
as §1

Experiment [7] can be described thus: qHTS of pediatric cancer cell lines to identify multiple opportunities for drug repurposing: Confirmatory screen for TC32 cells (AID 1347118).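 Further: cells exposed to compound for 48 h before the read; nearly all actives have a fitted effect of over 65% in size.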 Further: potency means the concentration at half of the fitted maximal effect. An outline of the steps:
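qHTS, TC32, 48 h drug treatment, CellTiter-Glo luminescence as a proxy for metabolically active cells; primary top concentration 46 µM (MIPE 11-pt, NPC 8-pt); confirmatory 11-pt.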

Experiment [8] in a line: qHTS of pediatric cancer cell lines to identify multiple opportunities for drug repurposing: Confirmatory screen for MG 63 (6-TG R) cells (AID 1347119). Further: nearly all actives have a fitted effect of over 55% in size. Further: potency means the concentration at half of the fitted maximal effect. The method in brief: as §1
Experiment [9] can be described thus: qHTS of pediatric cancer cell lines to identify multiple opportunities for drug repurposing: Confirmatory screen for U-2 OS cells (AID 1347122). Further: nearly all actives have a fitted effect of over 65% in size. Further: potency means the concentration at half of the fitted maximal effect. An outline of the steps: as §1
Experiment [10] in a line: qHTS of pediatric cancer cell lines to identify multiple opportunities for drug repurposing: Confirmatory screen for Rh41 cells (AID 1347123).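 Further: 48 h compound exposure; nearly all actives have a fitted effect of over 60% in size.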 Further: potency means the concentration at half of the fitted maximal effect. An outline of the steps:
as §1

A short description of experiment [11]: qHTS of pediatric cancer cell lines to identify multiple opportunities for drug repurposing: Confirmatory screen for RD cells (AID 1347124).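 Further: cells exposed to compound for 48 h before viability readout; nearly all actives have a fitted effect of over 65% in size.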 Further: potency means the concentration at half of the fitted maximal effect. An outline of the steps: as §1
Experiment [12] can be described thus: qHTS of pediatric cancer cell lines to identify multiple opportunities for drug repurposing: Confirmatory screen for Rh18 cells (AID 1347125). Further: nearly all actives have a fitted effect of over 55% in size. Further: potency means the concentration at half of the fitted maximal effect. An outline of the steps: as §1
Experiment [13] in a line: qHTS of pediatric cancer cell lines to identify multiple opportunities for drug repurposing: Confirmatory screen for Rh30 cells (AID 1347126). Further: nearly all actives have a fitted effect of over 55% in size. Further: potency means the concentration at half of the fitted maximal effect. An outline of the steps: as §1
Experiment [14] can be described thus: qHTS of pediatric cancer cell lines to identify multiple opportunities for drug repurposing: Confirmatory screen for Saos-2 cells (AID 1347127). Further: nearly all actives have a fitted effect of over 60% in size. Further: potency means the concentration at half of the fitted maximal effect. An outline of the steps: as §1
The nature of experiment [15]: qHTS of pediatric cancer cell lines to identify multiple opportunities for drug repurposing: Confirmatory screen for OHS-50 cells (AID 1347128). Further: potency means the concentration at half of the fitted maximal effect. The method in brief:
as §1

Experiment [16] is described as follows: qHTS of pediatric cancer cell lines to identify multiple opportunities for drug repurposing: Confirmatory screen for control Hh wild type fibroblast cells (AID 1347121). Further: nearly all actives have a fitted effect of over 70% in size. An outline of the steps:
as §1

The nature of experiment [17]: qHTS of pediatric cancer cell lines to identify multiple opportunities for drug repurposing: Confirmatory screen for SK-N-SH cells (AID 1347129).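 Further: cells exposed to compound for 48 h before viability read; nearly all actives have a fitted effect of over 60% in size.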 Further: potency means the concentration at half of the fitted maximal effect. The method in brief: as §1
A short description of experiment [18]: qHTS of pediatric cancer cell lines to identify multiple opportunities for drug repurposing: Confirmatory screen for LAN-5 cells (AID 1347113). Further: nearly all actives have a fitted effect of over 65% in size. Further: potency means the concentration at half of the fitted maximal effect. The method in brief: as §1
Experiment [19] in a line: qHTS of pediatric cancer cell lines to identify multiple opportunities for drug repurposing: Confirmatory screen for DAOY cells (AID 1347114). Further: nearly all actives have a fitted effect of over 65% in size. An outline of the steps: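 Viability measured as metabolically active cells via CellTiter-Glo luminescence following 48 hours of compound exposure, 11-point dilutions in confirmatory testing. 500-1,000 cells/well plated 5 hours before dosing; controls were DMSO and 2.3 µM bortezomib.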

Results filed as inconclusive are left out. Values without a mark were called inactive. Calls of active or inactive are those of the source. The call rests on the fitted dose curve; in most records, active means well fitted curve in the direction sought with a large enough effect; inconclusive means small, poorly fitted or top-dose-only effect, or another doubt; inactive means no such curve, though single readings can be large; an effect the other way counts as inactive or inconclusive.

As for `Cc1ccc(C(=O)N(CCCN)[C@@H](c2oc3cc(Cl)ccc3c(=O)c2Cc2ccccc2)C(C)C)cc1`, the Potency in [1] is 6570 nM (active); in experiment [2], 1.9 nM (active); in [3], 5.9 nM (active); in experiment [4] it was 10.4 nM (active); in experiment [5], 8270 nM (active); in experiment [6], 11.7 nM (active). The Potency in experiment [7] is 10.4 nM (active); in experiment [8], 23.3 nM (active); in [9], 36.9 nM (active); in experiment [10], 9.3 nM (active); in experiment [11], 16.5 nM (active); in experiment [12] it was 26100 nM (active). For the same compound, the Potency in [13] is 23300 nM (active); in experiment [14], 9.3 nM (active); in [15], 9.3 nM (active).

Turning to `COc1cc([C@@H]2c3cc4c(cc3[C@@H](O[C@@H]3O[C@@H]5CO[C@@H](C)O[C@@H]5[C@H](O)[C@@H]3O)[C@H]3COC(=O)[C@H]23)OCO4)cc(OC)c1O`, the Potency is 1470 nM (active) in [1]; 4650 nM (active) in experiment [2]; 1040 nM (active) in experiment [3]; 1470 nM (active) in experiment [5]; 737 nM (active) in [6]; 657 nM (active) in [7]. In addition, the Potency was 5850 nM (active) in experiment [8]; 4140 nM (active) in experiment [10]; 4650 nM (active) in experiment [13]; 5220 nM (active) in [14]; 8270 nM (active) in experiment [15]. In addition, the Potency entry in [16] and in experiment [11] was “inactive” in each case.

`Cc1ccccc1-n1c(Cn2nc(-c3cccc(O)c3)c3c(N)ncnc32)nc2cccc(C)c2c1=O`: the Potency result in [1], in experiment [4], in [7], in experiment [16], in experiment [12] and in [14] was “inactive” throughout. Also, the Potency result in experiment [15] and in experiment [17] was “inactive” throughout. The Potency in experiment [2] was 7370 nM (active); in [13] it was 13100 nM (active).

As for `CC1=C(CC(=O)O)c2cc(F)ccc2C1=Cc1ccc(S(C)=O)cc1` (stereo not given), the Potency result in experiment [1], in [2], in experiment [3], in experiment [4], in [18] and in [5] was “inactive” throughout. For the same compound, the Potency result in experiment [6], in [7], in experiment [8], in [16], in experiment [9] and in experiment [10] was “inactive” each time. Moreover, the Potency entry in experiment [11], in experiment [12], in experiment [13], in experiment [14], in experiment [15] and in experiment [17] was “inactive” each time.

Turning to `C[C@@H]1[C@H](O)[C@@H](C)C=CC=CC=CC=CC=CC=CC=C[C@H](O[C@@H]2O[C@H](C)[C@H](O)[C@H](N)[C@@H]2O)C[C@@H]2O[C@](O)(C[C@@H](O)C[C@@H](O)[C@H](O)CC[C@@H](O)C[C@@H](O)CC(=O)O[C@H]1C)C[C@H](O)[C@@H]2C(=O)O`, the Potency entry in experiment [1], in experiment [2], in [4], in experiment [5], in experiment [6] and in [8] was “inactive” throughout. The Potency result in [16], in experiment [9], in experiment [10], in [11], in experiment [12] and in experiment [13] was “inactive” each time. The Potency entry in experiment [14], in experiment [15] and in experiment [17] was “inactive” throughout. Further, the Potency in [3] is 10400 nM (active); in experiment [7], 11700 nM (active).

Regarding `CCC(=O)N1CCN(c2ccc(-n3c(=O)ccc4cnc5ccc(-c6cnc7ccccc7c6)cc5c43)cc2C(F)(F)F)CC1`, the Potency entry in experiment [1], in experiment [2], in experiment [4], in experiment [5], in [16] and in experiment [9] was “inactive” each time. Further, the Potency result in [11], in experiment [12], in experiment [13], in experiment [15] and in experiment [17] was “inactive” each time. For the same compound, the Potency was 9270 nM (active) in [3] and 8270 nM (active) in [7].

Consider `CCNC(=O)c1noc(-c2cc(C(C)C)c(O)cc2O)c1-c1ccc(CN2CCOCC2)cc1`, for which the Potency was 73.7 nM (active) in experiment [1]; 52.2 nM (active) in [2]; 82.7 nM (active) in [3]; 293 nM (active) in experiment [5]; 82.7 nM (active) in experiment [6]; 82.7 nM (active) in experiment [7]. For the same compound, the Potency is 147 nM (active) in experiment [8]; 117 nM (active) in [9]; 46.5 nM (active) in [10]; 73.7 nM (active) in experiment [11]; 92.8 nM (active) in experiment [12]; 73.7 nM (active) in [13]. Further, the Potency in experiment [14] is 131 nM (active); in experiment [15], 147 nM (active); in experiment [17], 132 nM (active).

In the case of `CO[C@H]1/C=C\O[C@@]2(C)Oc3c(C)c(O)c4c(O)c(c5c(nc6cc(C)ccn65)c4c3C2=O)NC(=O)C(C)=CC=C[C@H](C)[C@H](O)[C@@H](C)[C@@H](O)[C@@H](C)[C@H](OC(C)=O)[C@H]1C`, the Potency entry in experiment [1], in experiment [2], in [4], in experiment [18], in [5] and in experiment [6] was “inactive” each time. Moreover, the Potency result in experiment [8], in experiment [16], in experiment [9], in experiment [11], in experiment [12] and in [13] was “inactive” each time. For the same compound, the Potency result in experiment [14] and in experiment [17] was “inactive” each time.

In the case of `CC1(C)CC(=O)c2c(C(F)(F)F)nn(-c3ccc(C(N)=O)c(NC4CCC(O)CC4)c3)c2C1` (stereo not given), the Potency is 165 nM (active) in experiment [1]; 147 nM (active) in [2]; 165 nM (active) in experiment [3]; 261 nM (active) in experiment [5]; 104 nM (active) in experiment [6]; 165 nM (active) in [7]. Also, the Potency is 185 nM (active) in experiment [9]; 369 nM (active) in [10]; 261 nM (active) in experiment [12]; 369 nM (active) in [13]; 264 nM (active) in experiment [17]. Besides, the Potency entry in experiment [4] is “inactive”.

In the case of `COc1ccc2c(c1)c(C1=C(c3c[nH]c4ccccc34)C(=O)NC1=O)cn2CCCN(C)C`, the Potency in experiment [1] is 20800 nM (active); in [3], 8270 nM (active); in experiment [18] it was 16500 nM (active); in experiment [6], 23300 nM (active); in experiment [7], 23300 nM (active); in experiment [10] it was 20800 nM (active). Further, the Potency is 2330 nM (active) in [13], 23300 nM (active) in experiment [15] and 16600 nM (active) in experiment [17]. Further, the Potency entry in experiment [8], in [16], in experiment [12] and in [14] was “inactive” each time.

On to `Nc1ccn([C@@H]2O[C@H](CO)[C@@H](O)[C@H]2O)c(=O)n1`, for which the Potency was 657 nM (active) in [2]; 2610 nM (active) in [3]; 3290 nM (active) in experiment [5]; 329 nM (active) in experiment [6]; 329 nM (active) in [7]. Moreover, the Potency result in experiment [19], in experiment [8], in [16], in experiment [9] and in experiment [12] was “inactive” throughout.

For `CCC(c1ccc(O)cc1)C(CC)c1ccc(O)cc1` (stereo not given), the Potency result in experiment [2], in experiment [16], in experiment [9], in experiment [14] and in experiment [17] was “inactive” throughout. Moreover, the Potency is 9270 nM (active) in experiment [3]; 10400 nM (active) in experiment [6]; 3690 nM (active) in experiment [7]; 8270 nM (active) in experiment [8]; 10400 nM (active) in [11].

Source of the values: PubChem BioAssay (NCATS).
